Screens (PubChem)
Most compounds without a hit are left out; they make up all but 19% or so of the library.
HT1080 IDH1KD tx – toxicity to HT-1080 IDH1 knockdown cells (counter line) | HT-1080 IDH1 knockdown viability, ATP luminescence, 48 h | Potency, µM (doses to about 46.1 µM), inactives show at the highest dose activity, negative = toxicity, most hits filed as cytotoxic | 360,000 tested, 2% active | AID 686971;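 further: 0% = DMSO wells and -100% = cell-free medium wells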
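Assay cells: HT-1080 with IDH1 knockdown, 750 per well, RPMI/5% FBS. Exposure: 48 h at 37 °C following 2 h pre-incubation. Read: CellTiter-Glo luminescence; fitted concentration-response, curve class assigned.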
HT1080NT lethal – kills 2HG-producing HT-1080-NT fibrosarcoma cells; HT-1080-NT fibrosarcoma viability, CellTiter-Glo ATP luminescence, 48 h; Potency, µM (doses to about 46.1 µM), for the others: top-dose activity, negative = less viability, most hits filed as cytotoxic; 360,000 tested, 1.6% active; AID 686970;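 further: NT is the 2HG producing partner of a matched IDH1 knockdown line; 0% = DMSO-treated cells and -100% = media-only wells without cells; nearly all actives have a fitted effect of over 55% in size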
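750 cells/well, RPMI + 5% FBS; 2 h settle, compound pin-transfer, 48 h at 37 degrees C. CellTiter-Glo 10 min RT, luminescence. Normalized to DMSO and media-only wells.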
TDP1 cell noCPT – qHTS for Inhibitors of human tyrosyl-DNA phosphodiesterase 1 (TDP1): qHTS in cells in absence of CPT | DT40 Tdp1-/- hTDP1 cells, no CPT, ATP luminescence, 48 h | Potency, µM (doses to about 46.2 µM), for the others: at the highest dose activity change, negative = growth inhibition, actives largely listed as inhibitors | 420,000 tested, 15% active; further: nearly all actives have a fitted effect of over 55% in size
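Compound effects on proliferation are scored in DT40 Tdp1-/-;hTDP1 cells in the absence of CPT. ATP levels (CellTiter-Glo luminescence) are recorded after a ≥48 hr, 37 °C incubation.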
DT40 TDP1 CPT – growth inhibition of DT40 Tdp1-/-;hTDP1 cells with camptothecin (screen for TDP1 inhibitors) | chicken DT40 Tdp1-/-;hTDP1 cells + 20 nM CPT, ATP luminescence, 48 h | Potency, µM (top dose mostly 46.2 µM), for the others: at the highest dose activity change, negative = growth inhibition, usual class: inhibitors | 420,000 tested, 12% active | AID 686979; further: nearly all actives have a fitted effect of over 55% in size
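Chicken DT40 Tdp1-/- cells stably complemented with human TDP1 were seeded at 400 cells/well in medium containing 20 nM camptothecin, exposed to pin-transferred compounds, and grown at 37 °C for at least 48 hr. Viability was read as ATP luminescence.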
KB-V1 MDR tox – KB-V1 MDR subline cytotoxicity | Potency, µM (series often up to 46.1 µM), usual class: cytotoxic | 400,000 tested, 3.4% active | KB-V1 MDR cells viability, CellTiter-Glo, 72 h; further: nearly all actives have a fitted effect of over 60% in size
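qHTS viability screen in drug-selected KB-V1 MDR cells: 72 h compound treatment at 37 degrees C, ATP luminescence end point.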
KB-3-1 tox – KB-3-1 parental cell cytotoxicity. 400,000 tested, 1.4% active. AID 1347075. KB-3-1 viability, CellTiter-Glo ATP luminescence, 72 h. Potency, µM (top dose mostly 46.1 µM), hits mostly cytotoxic; further: nearly all actives have a fitted effect of over 60% in size
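Viability of parental KB-3-1 cells, measured by CellTiter-Glo luminescence, followed a 72 h incubation at 37 °C with pinned compounds in phenol-red-free DMEM containing 10% FBS.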
Active calls of the source: *; i = inactive; ? = inconclusive; · = no result shown. The call rests on the fitted dose curve; in most records, active means well fitted curve in the direction sought with a large enough effect; inconclusive means small, poorly fitted or top-dose-only effect, or another doubt; inactive means no such curve, though single readings can be large; an effect the other way counts as inactive or inconclusive. Unless noted, on the % scale 0 is the no-effect control and ±100 the full control effect; potency means the concentration at half of the fitted maximal effect.

SMILES | HT1080 IDH1KD tx | HT1080NT lethal | TDP1 cell noCPT | DT40 TDP1 CPT | KB-V1 MDR tox | KB-3-1 tox
CN(C)S(=O)(=O)c1ccc(NC(=O)C2CCCN(C(=O)c3ccc(Cl)cc3)C2)cc1 (centres undefined) | -2.5% | -3.4% | ? | ? | i | i
O=C(COC(=O)c1ccc(Cl)nc1)Nc1cc(S(=O)(=O)N2CCOCC2)ccc1Cl | -1.7% | 1.1% | ? | ? | i | i
CCOc1ccc2nc3cc(NCc4ccc(OC)cc4)ccc3c(N)c2c1 | ? | ? | 20.6µM* | 14.6µM* | i | ?
Oc1ccccc1/C=N/Nc1cccc2cccnc12 | -17.4% | 0.0% | ? | ? | ? | ?
CCCCC(=O)Nc1nc(C)c(-c2csc(Nc3ccccc3OC)n2)s1 | -4.3% | -1.3% | ? | 23.1µM* | i | ?
CCc1ccc2oc(C(=O)NCc3ccccc3)cc(=O)c2c1 | · | · | ? | -13.8% | i | i
CN1CCN(c2ccc(C(=O)c3cn(-c4ccc(F)c(Cl)c4)nn3)cc2)CC1 | 5.6% | -6.0% | 16.4µM* | ? | ? | i
O=C1CSC(=S)N1/N=C/c1cc(Br)c(O)c(Br)c1 | ? | -28.4% | ? | ? | i | i
CCN(C(=O)c1cc(S(=O)(=O)N2CCc3ccccc32)cn1C)c1ccccc1 | 9.2% | 10.1% | ? | ? | i | i
COCCn1c(=O)c(-c2ccc(Cl)cc2)nc2cnc(Oc3ccc(OC)cc3)nc21 | · | · | -4.2% | ? | · | ·
O=C(NNCC(O)COc1ccccc1)c1ccccc1 (centres undefined) | 16.8% | 3.8% | -6.6% | -22.6% | i | i
CC(=O)c1ccc([N+](C)(C)C)cc1 | · | · | -1.5% | 16.7% | i | i
CCCCCC1CCC(C(=O)NNC(=S)NCC)CC1 (centres undefined) | 3.16µM* | 6.31µM* | ? | 23.1µM* | 14.6µM* | ?
O=C(NC1CCCC1)C(c1ccc(F)cc1)N(Cc1ccccc1Cl)C(=O)CCl (centres undefined) | ? | ? | 3.26µM* | 5.8µM* | 14.6µM* | ?
CC(OC(=O)CSc1ccc([N+](=O)[O-])cc1)C(=O)NCc1ccccc1 (centres undefined) | ? | ? | 16.4µM* | 20.6µM* | i | i
O=C(NNC(=O)c1ccc(-c2ccccc2)cc1)c1ccccc1 | 1.6% | -0.9% | -5.6% | -17.5% | i | i
Cc1cc(NC(=O)CSc2nnc(-c3cccnc3)n2Cc2ccccc2)no1 | -1.1% | 7.0% | -3.9% | -2.5% | i | i
Cc1ccccc1-c1csc(C(O)c2ccccc2)n1 (centres undefined) | 2.5% | -13.2% | 0.2% | -19.6% | i | i
Cc1ccccc1-c1nc(-c2ccc(NC(=O)c3ccc(Br)o3)cc2)no1 | 7.9% | 12.1% | ? | 15.8µM* | i | i
Cc1ccc(OCCCN2C(=O)C(=O)c3cccc(C)c32)cc1 | -3.0% | 2.0% | 14.6µM* | 7.31µM* | i | i
Cc1ccc(C(=O)N/C(=C\c2ccccc2)C(=O)OCc2ccccc2)cc1 | 12.3% | -1.3% | ? | 29.1µM* | ? | i
CCCCOc1ccc(C(=O)N2CC(C)OC(C)C2)cc1 (centres undefined) | 2.9% | 7.8% | ? | -3.3% | i | i
COC1=Nc2ccccc2N2CCN=C12 | ? | -1.2% | 39.2% | 9.6% | i | i
CN1C(C(=O)Nc2cccc(O)c2)=CC(c2ccco2)=NS1(=O)=O | -9.0% | -11.4% | -11.8% | -26.5% | i | i
O=C(Nc1ccc(OC(F)(F)F)cc1)c1ccccc1-n1cnnn1 | -2.4% | 1.4% | 7.0% | 2.5% | i | i
COc1ccc(CCC(=O)NCc2nc3cccnc3n2Cc2ccccc2)cc1 | · | · | 16.4µM* | ? | · | ·
